Laboratory results reported in PubChem BioAssay.
Inconclusive results are not listed. Calls of active or inactive are those of the source.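 The calls were made as follows: active = viability at or below 27.92% in each of two runs, the all-compound median minus 4 SD; inconclusive = no clear call, values can overlap the other calls; inactive = the rest.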

Assay: viability of PTEN-null HCT116 cells – cell-based, HCT116 clonal line, CellTiter-Glo, pilot screen (AID 824);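 also: 0% = 20 µM Hyamine control and 100% = vehicle cell control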
Settings: HCT116 PTEN-deleted viability, 60 h, at 10 µM, active compounds read low

SMILES	viability
CCOC(=O)N1CCC(NC(=O)CS(=O)(=O)Cc2nc(-c3ccc(C)cc3)oc2C)CC1	81.3% (inactive)
COc1ccc(OC)c(C2CC(=O)N3CN(c4ccccc4F)CSC3=C2C#N)c1 (stereo not given)	101% (inactive)
CC(=O)C1=C(C)N=c2s/c(=C/c3ccc4c(c3)OCO4)c(=O)n2C1c1ccc(N(C)C)cc1 (stereo not given)	89.5% (inactive)
Cc1c(N=Cc2ccco2)c(=O)n(-c2ccccc2)n1C	96.7% (inactive)
O=S(=O)(c1ccc(Br)cc1)N1CCN(c2cc(-c3ccccc3)nc3ncnn23)CC1	71.9% (inactive)
Cn1c(NC(=O)Cc2cccs2)cc(=O)n(C)c1=O	101% (inactive)
CCOC(=O)c1c(NC(C)=O)no[n+]1[O-]	97.1% (inactive)
COc1ccc(N(CC(=O)N2CC=C(c3ccccc3)CC2)S(=O)(=O)c2c(C)noc2C)cc1	97.2% (inactive)
C=CCn1c(C)c(C(C)=O)c(SC)nc1=S	99.8% (inactive)
COc1ccc(N(CC(=O)Nc2cc(OC)ccc2OC)S(=O)(=O)c2c(C)nn(C)c2C)cc1	81% (inactive)
COc1ccc(C2C(C(=O)NCCN(C)C)c3ccccc3C(=O)N2C)cc1OC (stereo not given)	97.9% (inactive)
CC(C)N1CCc2c(sc(NC(=O)c3ccc(S(=O)(=O)N4CCOCC4)cc3)c2C#N)C1	86.3% (inactive)
COC(=O)c1c(NC(=O)CSc2nnnn2-c2ccccc2)sc2c1CCC(C)C2 (stereo not given)	78.3% (inactive)
COC(=O)CC1Oc2ccccc2N(Cc2ccccc2)C1=O (stereo not given)	92.5% (inactive)
CCCC(=O)Nc1nc2ccc(OC)cc2s1	80.7% (inactive)
CCCCCn1c(CN2CC(C)OC(C)C2)nc2c1c(=O)n(C)c(=O)n2C (stereo not given)	86.6% (inactive)
Cc1ccc(C2/C(=C(/O)c3ccc(Br)cc3)C(=O)C(=O)N2Cc2ccco2)o1 (stereo not given)	65% (inactive)
CN1CCN(S(=O)(=O)c2ccc3c4c(cccc24)C(=O)N3)CC1	96.4% (inactive)
c1ccc(Sc2nc(N3CCCCC3)nc(N3CCCCC3)n2)nc1	86.5% (inactive)
O=C(O)CSCCc1ccccn1	99.6% (inactive)

SMILES	viability
CCCC(=O)N1CC(=O)Nc2ccc(F)cc2C1c1ccccc1 (stereo not given)	92.6% (inactive)
CCOC1=NC(C(=O)O)c2ccccc2/C(=C(/C)Cl)N1 (stereo not given)	96.8% (inactive)
COc1ccc(C(=O)NCc2cn3ccsc3n2)cc1OC	94.6% (inactive)
O=C(Nc1cccc(F)c1)c1ccc(S(=O)(=O)N2CCCC2)cc1	97% (inactive)
CCN(CC)C(=O)Cn1c(=O)n(-c2ccccc2)c(=O)n1CC(=O)N(CC)CC	97.4% (inactive)
CC1=Nc2ccc(C)cc2N(Cc2ccccc2)C(=O)C1	93.8% (inactive)
CCCN(CCC(=O)Nc1ccccc1F)CC1CC1	95.3% (inactive)
CC(C)c1nnc(NC(=O)c2ccc(S(=O)(=O)N3CCOCC3)cc2)s1	99.3% (inactive)
COc1ccccc1NC(=O)c1ccc(N)cc1	103% (inactive)
Cc1cccc(C2CC(c3ccc(F)cc3)Nc3nc(N)nn32)c1 (stereo not given)	77.1% (inactive)
O=C(Nc1nnc(-c2ccc3c(c2)CCCC3)o1)C1CCCCC1	62% (inactive)
O=C(NCCc1csc(-c2cccnc2)n1)c1cccs1	106% (inactive)
C=CC1C(N2CCOCC2)C(C)(C)S1(=O)=O (stereo not given)	101% (inactive)
Cc1ccc2c(c1)NCC(C(=O)NC1CCC(C)CC1)O2 (stereo not given)	91.4% (inactive)
Cc1ccc(N2CC(c3nc4ccccc4n3C)CC2=O)cc1C (stereo not given)	105% (inactive)
CC(=NCCc1ccccc1)C1=C(O)COC1=O	99.9% (inactive)
COC(=O)c1c(-c2ccc(C)cc2)csc1N	87.8% (inactive)
O=C1C(=O)N(CCO)C(c2ccccc2)/C1=C(\O)c1ccccc1 (stereo not given)	101% (inactive)
CCOc1ccccc1NC(=O)CN(c1cc(C)cc(C)c1)S(=O)(=O)c1c(C)noc1C	95.1% (inactive)
COc1ccc(OCC(=O)Nc2cc(-c3nn4c(C)nnc4s3)ccc2C)cc1	94% (inactive)
